From PubChem BioAssay
Coupling enz = qHTS Assay for Inhibitors of Fructose-1,6-bisphosphate Aldolase from Giardia Lamblia: Coupling assay counterscreen; coupling enzyme system counterscreen, AmpLite Red fluorescence; activity change, negative = inhibition, % at 58.2 µM, hits read low; 290,000 compounds, 0.67% hits; AID 2472, 2010; in the data active = activity change below about -30%
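First, compound is pin-transferred into glyceraldehyde-3-phosphate coupling-enzyme reagent at 57.5 uM final and held 10 min at RT. Next, substrate, coupling system and AmpLite Red are added. After 20 min RT, fluorescence (525/598 nm) is read.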
KDM4E inh = qHTS Assay for Inhibitors of Human Jumonji Domain Containing 2E (JMJD2E) | Lysine-specific demethylase 4E (Homo sapiens), B2RXH2 | JMJD2E catalytic domain, FDH-coupled NADH fluorescence (FDH is formaldehyde dehydrogenase) | Potency, µM (doses to about 57.1 µM), for inactives: at the highest dose activity change, negative = inhibition, usual class: inhibitors | 230,000 compounds, 1.6% hits; active = well fitted inhibition curve with a large enough effect, not every such curve was filed as active; inconclusive = small, poorly fitted or top-dose-only effect, or another doubt; inactive = no such curve, though single readings can be large or run the other way;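 also: potency is read from the fitted curve at half-maximal effect; 0% = wells with enzyme and -100% = buffer wells without enzyme; nearly all actives have a fitted effect of over 50% in size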
Target sequence (B2RXH2 1-337 limits assumed): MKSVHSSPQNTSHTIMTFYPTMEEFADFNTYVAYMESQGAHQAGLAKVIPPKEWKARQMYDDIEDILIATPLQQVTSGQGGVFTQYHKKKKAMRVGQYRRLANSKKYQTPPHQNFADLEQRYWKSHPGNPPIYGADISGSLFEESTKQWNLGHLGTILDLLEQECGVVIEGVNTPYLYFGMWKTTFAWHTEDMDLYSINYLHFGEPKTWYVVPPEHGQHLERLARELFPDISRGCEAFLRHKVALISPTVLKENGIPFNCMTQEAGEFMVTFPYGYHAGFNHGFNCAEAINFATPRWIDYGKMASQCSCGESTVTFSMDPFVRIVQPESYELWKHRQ
Sfp inh = qHTS Assay for Inhibitors of Bacillus subtilis Sfp phosphopantetheinyl transferase (PPTase); 4'-phosphopantetheinyl transferase ffp (Bacillus subtilis), Q9F4F7; Biochemical Sfp PPTase activity, qHTS; Potency, µM, inactives show largest response in the series, negative = inhibition, hits mostly inhibitors; 310,000 compounds, 3.5% hits; AID 1490, 2009;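 also: the enzyme is Sfp with the accession as filed and its product quenches rhodamine fluorescence; potency is read from the fitted curve at half-maximal effect; 0% = enzyme reaction without inhibitor and -100% = no enzyme wells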
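Step 1, compound plus 15 nM Sfp-PPTase, 15 min, room temperature. Step 2, add rhodamine-CoA (5 uM) and BHQ-2-YbbR (12.5 uM). Step 3, read 525/598 nm fluorescence at 0 and 30 min.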
Tau fluor counter = Counterscreen qHTS for Inhibitors of Tau Fibril Formation, Fluorescence Polarization. 280,000 compounds, 0.93% hits. AID 1463, 2008. Potency, µM (titrated, usually from 57.7 µM), inactives show at the highest dose activity change, negative = decrease. tau K18 P301L Alexa594 fluorescence, heparin fibrillization; also: potency is read from the fitted curve at half-maximal effect; nearly all actives have a fitted effect of over 55% in size
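Human K18 P301L tau (15 uM unlabeled plus 0.24 uM Alexa 594-labeled, final) in 100 mM sodium acetate pH 7 was mixed with compound and 20 uM heparin and incubated 6 hr at 37 C.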
Tau ThT inhib = qHTS for Inhibitors of Tau Fibril Formation, Thioflavin T Binding. recombinant tau K18 P301L, heparin-induced fibrillization, ThT fluorescence. Potency, µM (series often up to 57.4 µM), inactives show top-dose activity, negative = inhibition, hits mostly inhibitors. 270,000 compounds, 2.1% hits. AID 1460, 2008; also: potency is read from the fitted curve at half-maximal effect; nearly all actives have a fitted effect of over 55% in size
Target sequence (P10636 561-689 P618L limits assumed): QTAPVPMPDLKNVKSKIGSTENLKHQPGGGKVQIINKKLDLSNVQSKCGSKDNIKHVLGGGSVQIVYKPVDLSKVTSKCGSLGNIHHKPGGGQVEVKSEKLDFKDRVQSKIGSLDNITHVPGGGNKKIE
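ThT emission at 510 nm, taken 1 hr after adding 30 uM dye, quantifies aggregates formed when 20 uM heparin acts on human tau K18 P301L for 6 hr at 37 C.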
Tau FP inhib = qHTS for Inhibitors of Tau Fibril Formation, Fluorescence Polarization | K18 P301L tau heparin fibrillization, Alexa594 FP, 6 h | Microtubule-associated protein tau (Homo sapiens), P10636 | 280,000 compounds, 0.39% hits | Potency, µM (titrated, usually from 57.7 µM), for inactives: at the top dose activity, negative = inhibition, hits mostly inhibitors; also: potency is read from the fitted curve at half-maximal effect; nearly all actives have a fitted effect of over 55% in size
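Quantitative HTS format: compounds meet 15 uM recombinant K18 P301L tau and Alexa 594-tau tracer in 100 mM sodium acetate pH 7; 20 uM heparin triggers fibrillization at 37 C over 6 hr; FP gives the signal.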
* hit, by the source's call. A selection: hits, their analogues and other compounds. The true share with any hit is near 5.3%. Unless noted, calls follow the shape of the dose curve; as a rule, active = well fitted curve in the direction sought with a large enough effect; inconclusive = small, poorly fitted or top-dose-only effect, or another doubt; inactive = no such curve, though single readings can be large; an effect the other way counts as inactive or inconclusive. Unless noted, % is scaled to controls: 0 for no effect and ±100 for the full control effect.

What do the screens show for `Cc1ccc(C(=O)Nc2ccc(Br)cc2)cc1S(=O)(=O)NCc1ccccc1`?
Tau fluor counter: inconclusive; Tau ThT inhib: 2%; Tau FP inhib: inconclusive

How did Cc1cc(/C=N/n2cnnc2)c(C)n1-c1ccc(OCc2ccc(Cl)cc2)cc1 do in these assays?
Coupling enz: -5; KDM4E inh: inconclusive; Sfp inh: 45µM*; Tau fluor counter: -29%; Tau ThT inhib: inconclusive; Tau FP inhib: 3%

How did Cc1ccc(N/C=C/C(=O)c2ccco2)c(O)c1 do in these assays?
Coupling enz: -6; KDM4E inh: -20%; Sfp inh: -11%; Tau fluor counter: -23%; Tau ThT inhib: 3.5µM*; Tau FP inhib: 2%

How did CN(C)c1ccc(CN(C(=O)/C=C/c2ccco2)C2CCS(=O)(=O)C2)cc1 (centres undefined) do in these assays?
Coupling enz: 1; KDM4E inh: -10%; Sfp inh: -2%; Tau fluor counter: -16%; Tau ThT inhib: -15%; Tau FP inhib: 0%

Results for Cc1cccc(NC(=O)CSc2nnc(CNC(=O)c3c(F)cccc3Cl)o2)c1C ?
Tau fluor counter: -7%; Tau ThT inhib: -9%; Tau FP inhib: -4%

How did C=C1c2cc(C)ccc2NC(=O)N1c1ccccc1 do in these assays?
Coupling enz: 0; KDM4E inh: inconclusive; Sfp inh: -9%; Tau fluor counter: -8%; Tau ThT inhib: -7%; Tau FP inhib: -5%

What do the screens show for `CCc1nn(C(C)C(=O)N2CCN(c3cccc(C(F)(F)F)c3)CC2)c(=O)c2cc3occc3n12` (centres undefined)?
Tau fluor counter: -15%; Tau ThT inhib: inconclusive; Tau FP inhib: 0%

How did O=C(O)c1ccc(-n2c(-c3ccccc3)n[nH]c2=S)cc1 do in these assays?
Coupling enz: 0; KDM4E inh: inconclusive; Sfp inh: 79µM*; Tau fluor counter: 4%; Tau ThT inhib: 1%; Tau FP inhib: 2%

How did COc1ccc(NS(=O)(=O)c2cc(NC(=O)CC3CCCC3)ccc2N2CCOCC2)cc1 do in these assays?
Coupling enz: -8; KDM4E inh: inconclusive; Sfp inh: 25µM*; Tau fluor counter: inconclusive; Tau ThT inhib: -14%; Tau FP inhib: -2%

Results for CCc1ccccc1NC(=O)Nc1ccc2snnc2c1 ?
Tau fluor counter: inconclusive; Tau ThT inhib: 0%; Tau FP inhib: inconclusive

Results for CC1(C)Cc2nc3oc4c(=S)nc[nH]c4c3cc2CO1 ?
Coupling enz: -3; KDM4E inh: inconclusive; Sfp inh: 22µM*; Tau fluor counter: 4%; Tau ThT inhib: -5%; Tau FP inhib: 4%

Results for COc1c(O)cccc1/C=N/NC(=O)Cn1ccnc1C ?
Coupling enz: -2; KDM4E inh: 10µM*; Sfp inh: 14%; Tau fluor counter: 13%; Tau ThT inhib: 5%; Tau FP inhib: -6%

What do the screens show for `O=C(C1=C[C@H](c2ccccc2)C[C@H](OCc2ccc(CO)cc2)O1)N1CCN(Cc2ccccc2)CC1`?
Coupling enz: -1; KDM4E inh: 20µM*; Sfp inh: 7%; Tau fluor counter: -6%; Tau ThT inhib: inconclusive; Tau FP inhib: -7%
